Screening results: PubChem BioAssay, The Scripps Research Institute Molecular Screening Center
PLC-beta3 inh = human PLC-beta3 inhibitors, primary screen, biochemical, fluorescence. 1-phosphatidylinositol 4,5-bisphosphate phosphodiesterase beta-3 (Homo sapiens), Q01970. Purified PLC-beta3, fluorogenic substrate. inhibition, % at 12.2 µM. 370,000 tested, 0.18% active. AID 720704, 2013; in the data active = inhibition above about 11%;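 note: 0% = median of compound wells on plate and 100% = full blocker control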
Target sequence (Q01970 whole entry, looked up): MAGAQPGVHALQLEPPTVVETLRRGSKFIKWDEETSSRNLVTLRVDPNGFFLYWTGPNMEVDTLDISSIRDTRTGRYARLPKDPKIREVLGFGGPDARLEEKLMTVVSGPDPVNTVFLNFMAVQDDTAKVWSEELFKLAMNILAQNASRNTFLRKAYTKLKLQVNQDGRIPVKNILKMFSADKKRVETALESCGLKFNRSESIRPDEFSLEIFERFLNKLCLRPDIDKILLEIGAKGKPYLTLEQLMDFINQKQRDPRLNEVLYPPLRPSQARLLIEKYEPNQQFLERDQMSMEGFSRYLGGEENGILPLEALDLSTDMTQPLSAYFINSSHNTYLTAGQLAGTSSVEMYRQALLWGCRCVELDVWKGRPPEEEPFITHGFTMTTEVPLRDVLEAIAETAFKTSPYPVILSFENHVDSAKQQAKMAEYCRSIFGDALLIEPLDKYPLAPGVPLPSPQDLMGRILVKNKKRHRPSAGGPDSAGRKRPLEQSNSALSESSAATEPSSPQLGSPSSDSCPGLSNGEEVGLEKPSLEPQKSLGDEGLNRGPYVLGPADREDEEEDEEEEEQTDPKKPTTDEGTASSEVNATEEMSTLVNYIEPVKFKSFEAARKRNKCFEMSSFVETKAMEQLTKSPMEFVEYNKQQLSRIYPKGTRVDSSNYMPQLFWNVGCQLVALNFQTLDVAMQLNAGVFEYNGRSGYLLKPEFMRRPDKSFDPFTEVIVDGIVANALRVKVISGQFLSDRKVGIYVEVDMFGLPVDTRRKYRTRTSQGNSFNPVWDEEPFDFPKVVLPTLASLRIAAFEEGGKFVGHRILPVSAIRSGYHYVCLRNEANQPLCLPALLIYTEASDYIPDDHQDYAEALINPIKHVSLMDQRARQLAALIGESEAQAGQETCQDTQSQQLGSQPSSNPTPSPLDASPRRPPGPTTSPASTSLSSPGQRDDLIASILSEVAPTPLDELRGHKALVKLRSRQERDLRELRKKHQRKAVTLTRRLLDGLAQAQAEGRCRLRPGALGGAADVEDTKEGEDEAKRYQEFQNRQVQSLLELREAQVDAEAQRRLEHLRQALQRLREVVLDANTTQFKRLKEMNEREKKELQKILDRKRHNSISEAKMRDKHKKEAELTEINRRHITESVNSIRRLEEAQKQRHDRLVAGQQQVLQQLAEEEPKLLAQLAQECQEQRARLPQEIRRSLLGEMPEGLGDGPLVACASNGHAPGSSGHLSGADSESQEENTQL
PLC-gamma1 inh = PLC-gamma1 enzyme inhibitors, primary screen, biochemical, fluorescence, purified enzyme; inhibition, % at 12.2 µM; 1-phosphatidylinositol 4,5-bisphosphate phosphodiesterase gamma-1 (Homo sapiens), P19174; 370,000 tested, 0.84% active; fluorogenic substrate; in the data active = inhibition above about 9.5%
proKLK7 act = proKLK7 zymogen activators, primary screen, biochemical, fluorescence intensity; Kallikrein-7 (Homo sapiens), P49862; purified proKLK7, EDANS-DABCYL substrate fluorescence; 100% is mature enzyme control, 0% vehicle; activation, % at 7 µM; 370,000 tested, 0.9% active; AID 652039, 2013;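 active = activation above the mean of all tested compounds plus 3 SD, computed per campaign excluding outliers beyond control limits, cut at about 13% in these data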
ADAM17 inh = ADAM17 inhibitors, primary screen, biochemical, QFRET; Disintegrin and metalloproteinase domain-containing protein 17 (Homo sapiens), P78536; recombinant ADAM17, EDANS/DABCYL FRET peptide cleavage; inhibition, % at 6.95 µM; 370,000 tested, 0.83% active; AID 720648, 2013;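 active = inhibition above the mean of compounds lying between control limits plus 3 SD, set per campaign, cut at about 8.5% in these data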;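 note: 0% = DMSO-only wells as the low control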
ADAM10 inh = human ADAM10 inhibitors, primary screen, biochemical, QFRET, HTS; Disintegrin and metalloproteinase domain-containing protein 10 (Homo sapiens), O14672; recombinant ADAM10, EDANS/DABCYL FRET peptide cleavage, 3 h; inhibition, % at 7 µM; 370,000 tested, 0.62% active; AID 720582, 2013;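 active = inhibition above a per-campaign cutoff equal to the mean of compounds falling between control-based bounds plus 3 SD, cut at about 20% in these data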;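 note: 0% = DMSO wells while the 100% control is not disclosed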
ADAM10 counter = ADAM10 inhibitors, counter-screen for ADAM17 exosite inhibitor project, biochemical, FRET, human ADAM10. 2,900 tested, 47% active. inhibition, % at 6.95 µM. recombinant ADAM10, EDANS/DABCYL FRET peptide cleavage, 3 h. shares compounds with ADAM17 inh. AID 743256, 2014;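 active = mean inhibition over the triplicate runs exceeds the activity threshold set in the earlier primary screen, cut at about 20% in these data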;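 note: 0% = DMSO wells and 100% = marimastat wells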
ADAM17 confirm = ADAM17 inhibitors, hit retest, confirmation, biochemical, QFRET peptide cleavage; shares compounds with ADAM17 inh; recombinant ADAM17, EDANS/DABCYL QFRET peptide cleavage; inhibition, % at 6.95 µM; 2,900 tested, 65% active;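 active = mean inhibition across replicates above the hit cutoff set in the primary screen, cut at about 8.5% in these data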;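 note: 0% = DMSO wells and 100% = marimastat wells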
An asterisk follows results filed as active; nt = no result shown. This is a sample that favours compounds with a hit; in the whole collection about 2.9% have one here.

SMILES | PLC-beta3 inh | PLC-gamma1 inh | proKLK7 act | ADAM17 inh | ADAM10 inh | ADAM10 counter | ADAM17 confirm
CSCCC(NC(=O)c1cccc(S(=O)(=O)N2CCOCC2)c1)c1nc2ccccc2[nH]1 (stereo not drawn) | -4.2 | 4.3 | 0.3 | 10.3* | 2.5 | 13.6 | 6.9
O=C(NC1=NCCS1)c1ccc(Cl)c(S(=O)(=O)N2CCc3ccccc32)c1 | -8.4 | -1.2 | 0.0 | 9.4* | 10.3 | 9.7 | 7.2
O=C(CSc1ccc(Cl)cc1)N1CCN(c2c(Cl)cccc2[N+](=O)[O-])CC1 | -3.7 | 1.1 | -0.3 | 3.0 | 5.7 | nt | nt
CC(=O)N1c2ccc(C)cc2Sc2c1ccc1ccccc21 | 6.7 | 8.3 | 0.6 | 11.6* | 18.3 | 16.4 | 9.0*
Cc1ccc(S(=O)(=O)/N=C2/NC(=O)/C(=C/c3cc([N+](=O)[O-])ccc3O)S2)cc1 | -290.9 | -184.0 | 0.5 | 8.6* | 12.8 | -2.2 | 1.1
O=C1C=CC(c2c[nH]c3ccccc23)CC1 (stereo not drawn) | -7.8 | -6.4 | 0.4 | -3.6 | -12.2 | nt | nt
O=C(c1ccc(F)cc1)N1CCC(C(=O)N2CCN(S(=O)(=O)c3cccc(Cl)c3)CC2)CC1 | -4.3 | 3.0 | 0.1 | 9.6* | -3.6 | -6.9 | 2.3
CCc1ccc(C(=O)OCC(=O)N(CC)c2c(N)n(Cc3ccccc3)c(=O)[nH]c2=O)cc1 | -4.9 | 0.3 | 0.6 | -1.8 | -10.5 | nt | nt
COc1ccc(Br)cc1/C=C/C(=O)Nc1c(C)cccc1C | -0.5 | 8.3 | 0.9 | 9.8* | -6.5 | -15.8 | -0.5
O=[N+]([O-])c1ccc(N/N=C/c2c[nH]c3ccccc23)cc1 | -36.0 | -24.7 | 3.6 | 9.6* | 17.0 | 16.7 | 8.2
OC(c1ccccc1)(c1nc(-c2cc(F)cc(F)c2)cs1)C(F)(F)F (stereo not drawn) | 0.8 | 1.3 | 0.3 | 9.5* | 17.3 | 39.9* | 17.8*
O=C(NCCC(=O)N1CCN(S(=O)(=O)c2ccc(Cl)cc2)CC1)Nc1ccccc1 | -4.1 | -0.2 | 0.1 | -1.4 | 3.6 | nt | nt
Clc1ccc(SCCOCCN2CCOCC2)cc1 | -3.4 | 1.2 | 0.5 | -3.2 | -10.0 | nt | nt
CC(C)C[C@@H]1CN(CCCC[C@H]2CNC(=O)C(=O)N2CCC2CCCCC2)C(=O)C(=O)N1Cc1ccccc1 | 1.5 | 1.0 | 0.2 | -1.1 | -6.8 | nt | nt
COC(=O)[C@@H]1[C@H](O[Si](C)(C)C(C)(C)C)C2OC2C[C@H]1S(=O)(=O)c1ccccc1 (stereo partly drawn) | 4.6 | 0.6 | nt | 1.9 | 7.9 | nt | nt
CC(=O)NNC(=O)CC(=O)Nc1nc(C23CC4CC(CC(C4)C2)C3)cs1 | -0.1 | 5.2 | 0.4 | 8.9* | 4.3 | -12.2 | -0.5
CCSc1nc(-c2ccco2)ccc1C#N | -40.1 | -26.7 | -0.6 | 13.7* | -16.6 | -391.7 | -75.7
Cc1c(Cl)cccc1NC(=S)NCCC(c1ccccc1)c1ccccc1 | -0.6 | 10.1* | 0.5 | 9.2* | 15.1 | 20.8* | 10.0*
CC(C)(C)NC(=O)C(c1ccc(O)cc1)N(C(=O)Cn1nnc(-c2ccc(F)cc2)n1)c1ccccc1F (stereo not drawn) | 1.5 | 2.5 | -0.2 | 9.9* | 16.1 | 38.6* | 18.0*
COC(=O)C1=C(C)N(Cc2ccc(Br)cc2)C(=S)NC1c1ccc(F)cc1 (stereo not drawn) | -1.5 | 4.5 | -0.1 | 9.3* | 10.1 | 19.3 | 12.0*
O=C(Nc1cccc(F)c1)Nc1ccc2c(c1)OCO2 | -0.5 | 2.0 | 0.1 | 10.1* | 10.3 | 6.0 | 5.0
